# Measurements as given in PubChem BioAssay (NCI).
# The panel holds about 83,000 compounds, 20% with a hit somewhere; the sample as a whole holds those more often.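 Single-dose data. Exposure time 48 hours. Values below 10 considered active.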 The source made the active and inactive calls.
# System: ACHN renal
# Test: NCI-60 one-dose screen, 48 h (100 = growth as untreated, 0 = no growth, -100 = all killed)
# Settings: 10 µM unless noted
row,Structure (SMILES),growth
1,O=C(Oc1ccccc1)c1ccccc1Cl,102% (inactive)
2,COc1ccc(-c2nc(SCC(C)C)nc(Nc3ccc(C(=O)O)cc3)c2C#N)cc1,89.5% (inactive)
3,C[C@@H](c1ccc2c(c1)[nH]c1ccc(Cl)cc12)c1nc2ccccc2[nH]1,96.5% (inactive)
4,Cc1nnc(/N=C2\NC(=O)/C(=C/C=C/c3ccccc3)S2)s1,50.8% (inactive)
5,CCOc1ccccc1/C=N\N=C(N/N=C/c1ccccc1OCC)N/N=C/c1ccccc1OCC,9.67% (active)
6,CCOC(=O)CSSCC(=O)OCC,103% (inactive)
7,O=C(O)c1ccc(Br)nc1,103% (inactive)
8,O=C(O)c1ccc(-c2nn(-c3ccc(C(=O)O)cc3)cc2CNc2ccc(Br)cc2)cc1,102% (inactive)
9,NC(N)=N/N=C/c1cccc(Br)c1,108% (inactive)
10,C=CCNC(=S)NNc1ccc([N+](=O)[O-])cn1,104% (inactive)
11,CCCC(=O)Nc1ccccc1C(=O)O,108% (inactive)
12,O=C(/C=C1\C(=O)N(Cc2ccc([N+](=O)[O-])cc2)c2ccccc21)c1ccc(OCCN2CCCCC2)cc1,-98.6% (active)
13,COc1cc2cc3cc4cc(OC)c(OC)cc4c(C)[n+]3cc2cc1OC (tested in a mixture with another compound),95.2% (inactive)
14,COc1ccc(-c2nc(N)n(C(=S)Nc3ccccc3)n2)cc1,97.9% (inactive)
15,Nc1ccc(N=Nc2ccccc2)c2cc(S(=O)(=O)O)ccc12,104% (inactive)
16,O=C(C(=O)N1CCOCC1)c1ccc(O[C@H]2O[C@H](CO)[C@@H](O)[C@H](O)[C@@H]2O)cc1,95% (inactive)
17,O=C(/C=C1\C(=O)N(Cc2ccccc2)c2ccccc21)c1ccc(OCCN2CCCCC2)cc1,-25.4% (active)
18,CCCCCCNC(=O)Oc1ccc(/C(=C(/C)Cc2ccc(OC)cc2)c2ccc(OCCN(C)C)cc2)cc1,64.2% (inactive)
19,COc1ccc(-c2nc(SCC(C)C)nc(Nc3ccc(C)cc3)c2C#N)cc1,13.6% (inactive)
20,CCOC(=O)C1CCCN1C(=O)C1(NC(C)=O)CCCC1 (stereo not given),117% (inactive)

row,Structure (SMILES),growth
1,CCOC(=O)C1=NN(c2ccccc2)C2=NC(=O)/C(=C\c3cn(-c4ccccc4)nc3-c3cc4ccccc4o3)C(=O)N12,94.8% (inactive)
2,CC1=C(C)C[C@]2(C(=O)O[C@H]3CCCC[C@@H]32)[S@](=O)C1,120% (inactive)
3,CC(=N\N=C(N)N)/C(=N/N=C(N)N)c1ccccc1,106% (inactive)
4,O=C1/C(=C\c2cn(-c3nc(N4CCOCC4)nc(N4CCOCC4)n3)c3ccccc23)c2ccccc2N1c1c(Cl)cccc1Cl,72.7% (inactive)
5,Cc1ccc(CC(=O)O)c(C)c1,110% (inactive)
6,N=C(N)N=Nc1ccc(NN=C(N)N)cc1,88.2% (inactive)
7,CCCNC(=O)Oc1ccc(/C(=C(/C)Cc2ccc(OC)cc2)c2ccc(OCCN3CCCCC3)cc2)cc1,102% (inactive)
8,CCCCN(CCCC)CCCNc1c2c(nc3ccc(Cl)cc13)CCCC2,102% (inactive)
9,CCCCCCCCCCN1CC2CCCCC2C1 (stereo not given),80.1% (inactive)
10,N=C(N)N=Nc1ccc(NN=C(N)N)c2ccccc12,105% (inactive)
11,Cc1c(Cc2ccccc2)c(=O)oc2c(C)c(OCC(=O)n3nc(C#N)cc3N)ccc12,93.6% (inactive)
12,CC(=O)OCC1O[C@@H](OC(C)=O)[C@@H](NC(=O)NS(=O)(=O)c2ccccc2)C(OC(C)=O)[C@@H]1OC(C)=O (stereo not given in full),104% (inactive)
13,CC(=O)Nc1nc(C)c(C(=O)N/N=C/N2CCCCC2)s1,116% (inactive)
14,Cc1ccc(NCc2cn(-c3ccc(C(=O)O)cc3)nc2-c2ccc(C(=O)O)cc2)cc1,108% (inactive)
15,CC(C)CSc1nc(-c2ccc(F)cc2)c(C#N)c(N2CCCCC2)n1,98.8% (inactive)
16,COc1ccc(/C=N/c2cc(C(C)(C)C)nn2-c2ccccc2)cc1,95.7% (inactive)
17,CC[C@H](Nc1ncnc2nc[nH]c12)c1nc2cccc(NCc3ccc(C(=O)NO)nc3)c2c(=O)n1-c1ccccc1,97% (inactive)
18,COc1ccc(CN2C(=O)/C(=C\C(=O)c3ccc(OCCN4CCCC4)cc3)c3ccccc32)cc1,69.9% (inactive)
19,COC1=C(OC)C(=O)c2ccccc2C1=O,92% (inactive)
20,CCC(C)C1NC(=O)C(CC(C)C)NC(=O)C(C)NC(=O)C(C(C)C)NC(=O)C(CCCCN)NC(=O)C(CC(C)C)NC(=O)C(C(C)C)NC(=O)[C@H](C)NC(=O)C(C(C)CC)NC(=O)C(CCCN=C(N)N)NC(=O)C(CCCCN)NC(=O)C(CCCN=C(N)N)NC(=O)C(CCCCN)NC(=O)C([C@H](C)CC)NC(=O)C(CCCCN)NC1=O (stereo not given in full),3.41% (active)
